In PubChem BioAssay (NCI) one finds growth data, which are given here for 13 molecules.

About 83,000 compounds went through this panel and 20% of them were active in at least one assay; those are over-represented in the sample as a whole.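 In brief: 96-well plates, 48 h treatment, single concentration, percent growth endpoint.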 A number with no mark means an inactive call. Active and inactive are the calls of the source. Rule for the calls: active = growth percent below 10; inactive = the rest.

What all share (experiment): NCI-60 one-dose screen, 48 h (100 = growth as untreated, 0 = no growth, -100 = all killed)
Common to all, as to settings: 10 µM unless noted

Assay [1] concerns NCI-H23 lung.
Assay [2] relates to NCI-H226 lung.
Assay [3] concerns NCI-H322M lung.
The subject of assay [4] is HOP-62 NSCLC.
Assay [5] relates to NCI-H460 lung.
Assay [6] deals with HOP-92 NSCLC.
Assay [7] has as its system NCI-H522 lung.
Assay [8] has as its system A549/ATCC NSCLC.
Assay [9] has as its system 786-0 renal.
Assay [10] deals with COLO 205 colon.

Consider `CCCCC[C@H](O)C/C=C1/C(=O)C=C[C@@H]1C/C=C\CCCC(=O)OC`, for which the growth in [1] is 67.9%; in assay [2], 70.4%; in assay [3] it was 79.7%; in assay [4], 34%; in assay [5], 46.8%; in [6] it was 108%. For the same molecule, the growth in [7] was 30.4%; in assay [8] it was 72%; in assay [9], 44%; in assay [10], 62.8%.

As to `O=C(/C=C/c1sc(Cl)nc1Cl)c1ccc(F)cc1`, the growth is 94% in [1]; 96.4% in assay [2]; 100% in [3]; 95.6% in assay [4]; 102% in assay [5]; 96.9% in assay [6]. Moreover, the growth in assay [7] was 86.6%; in assay [8], 98.4%; in [9] it was 95.8%; in [10], 75.6%.

Consider `Clc1ccc(C(/C=C/c2sc(Cl)nc2Cl)=N/Nc2cc(Cl)cc(Cl)c2)cc1`, for which the growth in assay [1] is 92.2%; in [2], 90.1%; in [3] it was 99.9%; in [4], 99.1%; in assay [5], 103%; in [6], 93%. Also, the growth in [7] was 90.8%; in [8], 103%; in [9], 106%; in assay [10], 118%.

As to `Cc1ccc(C(CC(=O)O)c2c(C)[nH][nH]c2=O)cc1` (stereo not given), the growth in assay [1] is 95.3%; in assay [2], 102%; in [3], 104%; in assay [4], 97.9%; in assay [5], 108%; in assay [6], 118%. The growth in assay [7] is 94.5%; in assay [8], 105%; in assay [9], 96%; in [10], 113%.

For the molecule `COC(=O)[C@H](C)NC(=O)NC(=O)NC(=O)CI`, the growth in [1] is 86.2%; in assay [2], 89.2%; in [3], 103%; in assay [4] it was 98.4%; in assay [5], 104%; in [6], -21.4% (active). For the same molecule, the growth was -75% (active) in assay [7], 96.4% in [8], 63.9% in [9] and 32% in assay [10].

In the case of `CC(=O)N1CCN(c2ccc(OCC3CO[C@](Cn4ccnc4)(c4ccc(Cl)cc4Cl)O3)cc2)CC1` (stereo not given in full), the growth in assay [1] is 78.3%; in assay [2], 58.7%; in assay [3], 93.6%; in assay [4] it was 74.4%; in assay [5], 96.4%; in [6] it was 61.4%. In addition, the growth in assay [7] was 82.4%; in [8], 85.2%; in assay [9], 77.6%; in [10], 86.9%.

`Cn1cc(-c2ccc3cc(-c4ccc(CC(=O)Nc5cc(C(C)(C)C)nn5C)cc4)cnc3c2)cn1`: the growth in [1] is 5.37% (active); in assay [2], -17% (active); in assay [3], 21.4%; in assay [4], 15.9%; in assay [5], 9.41% (active); in assay [6], 21.1%. In addition, the growth in assay [7] is 10.8%; in assay [8] it was 17.1%; in [9], 21.4%; in assay [10] it was 16.2%.

Turning to `COc1ccc(OC)c(/C=C/C(=O)N/N=C/c2ccc(Cl)cc2)c1`, the growth in assay [1] was 34.8%; in assay [2] it was 73.1%; in [3] it was 41.3%; in [4], 37.9%; in assay [5], 5.19% (active); in assay [6], 77.7%. In addition, the growth was -36.2% (active) in assay [7], 27.8% in [8], 16.7% in assay [9] and -48.9% (active) in assay [10].

Regarding `COc1cc2cc(Oc3ccc(NC(=O)Nc4ccc(Cl)c(C(F)(F)F)c4)cc3)c(C)nc2cc1OCCN1CCOCC1`, the growth in [1] is 10.5%; in assay [2], 34.9%; in assay [3], 61.1%; in [4], 27.6%; in assay [5] it was 8.67% (active); in assay [6] it was 20.5%. The growth in assay [7] was 20.7%; in [8], 12.7%; in assay [9] it was 29.2%; in [10], -28.3% (active).

Take `Cc1nc2ccccc2n1-c1ncnc2c1CC(C)c1ccccc1N2C` (stereo not given): the growth in assay [1] was 85.6%; in assay [2], 89.7%; in assay [3] it was 97.8%; in assay [4], 68.4%; in assay [5] it was 102%; in assay [6] it was 51.4%. Also, the growth in assay [7] was 72.5%; in assay [8], 70.8%; in assay [9] it was 92%; in assay [10], 88%.

Turning to `CCc1ccccc1-n1c(N)c(C#N)c(-c2ccc(Cl)cc2)c(C#N)c1=O`, the growth is 107% in [1]; 110% in assay [2]; 140% in assay [3]; 101% in assay [4]; 111% in assay [5]; 80% in assay [6]. The growth in assay [7] was 94.2%; in assay [8] it was 117%; in assay [9], 112%; in assay [10] it was 126%.

Regarding `CCC(=O)Nc1ccc(-c2nc(-c3cccc(OC)c3)c(-c3ccnc(Br)c3)[nH]2)cc1`, the growth is 76.9% in assay [1]; 55.1% in [2]; 67.4% in assay [3]; 75.3% in assay [4]; 49.4% in [5]; 61.4% in assay [6]. In addition, the growth in assay [7] was 56.9%; in assay [8], 60.9%; in assay [9] it was 40.8%; in [10], 71.2%.

For the molecule `c1cc(NCCc2ccncc2)nc(-n2cnc3ccccc32)c1`, the growth is 95.3% in assay [1]; 76.6% in [2]; 81.4% in assay [3]; 90.7% in assay [4]; 79% in assay [5]; 93% in [6]. Further, the growth is 78.8% in assay [7], 78.8% in assay [8], 92% in assay [9] and 123% in [10].
